Screening data deposited in PubChem by National Center for Advancing Translational Sciences (NCATS).
An excerpt weighted towards active compounds, which were near 19% of everything screened.
DT40 TDP1 no CPT – qHTS for Inhibitors of human tyrosyl-DNA phosphodiesterase 1 (TDP1): qHTS in cells in absence of CPT; DT40 Tdp1-/- hTDP1 cells, no CPT, ATP luminescence, 48 h; Potency, µM (top dose mostly 46.2 µM), usual class: inhibitors; 420,000 tested, 15% active; AID 686978, 2013; note: nearly all actives have a fitted effect of over 55% in size
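Cells were dispensed at 400 per well, compounds added by pin tool, plates incubated ≥48 hr at 37 °C, then CellTiter-Glo added for 30 min at room temperature before luminescence reading. Line: DT40 Tdp1-/- complemented with hTDP1; camptothecin omitted.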
IL1B secr inh – qHTS for Inhibitors of Inflammasome Signaling: IL-1-beta AlphaLISA Primary Screen. THP-1 LPS/ATP IL-1B secretion, AlphaLISA, 16 h; stronger effect = lower value. activity change, % at 57.5 µM. 360,000 tested, 4.7% active. AID 743279, 2014; in the data active = activity change below about -50%; inconclusive = mostly about -30% to -49%
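Secreted IL-1B measured by AlphaLISA bead assay after 16 h compound exposure of THP-1 cells; compounds (final up to 57.5 uM) added 1 h before LPS (250 ng/mL) and ATP (1.25 mM) stimulation; lower signal means less secretion.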
HT1080 IDH1KD tx – qHTS for induction of synthetic lethality in tumor cells producing 2HG: qHTS for the HT-1080-IDH1KD cell line; AID 686971, 2013; HT-1080 IDH1 knockdown viability, ATP luminescence, 48 h; Potency, µM (top dose mostly 46.1 µM), most hits filed as cytotoxic; 360,000 tested, 2% active
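In this qHTS, HT-1080 cells depleted of IDH1 are exposed for 48 h at 37 °C to compound titrations. Toxicity is scored from CellTiter-Glo luminescence, with DMSO as full viability and medium alone as none.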
HT1080NT lethal – qHTS for induction of synthetic lethality in tumor cells producing 2HG: qHTS for the HT-1080-NT fibrosarcoma cell line; HT-1080-NT fibrosarcoma viability, CellTiter-Glo ATP luminescence, 48 h; Potency, µM (highest dose often 46.1 µM), actives largely listed as cytotoxic; 360,000 tested, 1.6% active; AID 686970, 2013;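 note: NT is the 2HG producing partner of a matched IDH1 knockdown line; nearly all actives have a fitted effect of over 55% in size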
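Viability of the 2HG-overproducing fibrosarcoma line after 48 hours of compound exposure at 37 degrees C was determined by luminescence with CellTiter-Glo, and concentration-effect curves were then fitted and categorized.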
TDP1 cell CPT – qHTS for Inhibitors of human tyrosyl-DNA phosphodiesterase 1 (TDP1): qHTS in cells in presence of CPT | chicken DT40 Tdp1-/-;hTDP1 cells + 20 nM CPT, ATP luminescence, 48 h | Potency, µM (series often up to 46.2 µM), usual class: inhibitors | 420,000 tested, 12% active; note: nearly all actives have a fitted effect of over 55% in size
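Chicken DT40 Tdp1-/- cells stably complemented with human TDP1 were seeded at 400 cells/well in medium containing 20 nM camptothecin, exposed to pin-transferred compounds, and grown at 37 °C for at least 48 hr. Viability was read as ATP luminescence.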
A number is an active result; 0 = inactive; ? = inconclusive; - = no result shown. Unless noted, calls come from the whole dose curve; as a rule, active = well fitted curve in the direction sought with a large enough effect; inconclusive = small, poorly fitted or top-dose-only effect, or another doubt; inactive = no such curve, though single readings can be large; an effect the other way counts as inactive or inconclusive.

SMILES | DT40 TDP1 no CPT | IL1B secr inh | HT1080 IDH1KD tx | HT1080NT lethal | TDP1 cell CPT
Cc1csc(SCC(=O)Nc2cccc3nsnc23)n1 | ? | 0 | 0 | 0 | 7.31µM
Cc1nn(Cc2ccccc2Cl)c2sc(C(=O)NCc3ccc4c(c3)OCO4)cc12 | ? | 0 | 0 | 0 | ?
CCO[C@H]1OC(C(=O)N2CCCCCCC2)=C[C@@H](C2CCCCC2)[C@@H]1CCCO | 13µM | 0 | 0 | 0 | 26µM
NC(=O)C1C(=O)c2ccccc2C1(C[N+](=O)[O-])c1ccccc1 (stereo unspecified) | 0 | 0 | 0 | 0 | ?
O=[N+]([O-])c1cccc(NNS(=O)(=O)c2ccccc2F)c1 | ? | 0 | 5.8µM | ? | ?
O=C(CCNC(=O)c1ccco1)Nc1ccc(Cl)cc1F | 0 | 0 | 0 | 0 | 0
Cc1ccc(S(=O)(=O)N/N=C\c2ccc([N+](=O)[O-])o2)cc1 | 16µM | -60 | 0 | 0 | 15µM
CCOc1ccc(CCNC(=O)COC(=O)c2sccc2C)cc1OCC | 13µM | 0 | 0 | 0 | ?
Clc1cccc(Oc2cnns2)c1Cl | 26µM | 0 | 0 | 0 | ?
CC(C)CNC(=O)c1cc2nc(C3CC3)cc(C(F)(F)F)n2n1 | ? | 0 | 0 | 0 | 0
CCCN(C(=O)c1ccco1)c1nnc(-c2ccccc2C)s1 | ? | 0 | 0 | 0 | ?
CCN(CC)c1nc(-c2cccc(OC)c2O)nc2ccccc12 | 23µM | 0 | ? | 0 | 18µM
Cc1ccccc1-c1noc(-c2ccc(NCc3ccco3)c([N+](=O)[O-])c2)n1 | 0 | - | - | - | ?
CC(C)C[C@H](NC(=O)c1nc[nH]c1C(=O)NC(c1ccccc1)c1ccccc1)C(=O)OC(C)(C)C | 18.4µM | -68.8 | 20.6µM | 25.9µM | 4.11µM
Cc1nn(C)cc1C(C)NC(=O)c1cc(COc2ccc(F)c(F)c2)on1 (stereo unspecified) | ? | 0 | 0 | 0 | ?
C#CCOCC1CNC(=S)O1 (stereo unspecified) | 0 | 0 | 0 | 0 | 0
CCCN1C(C(=O)c2ccccc2)=C(OC(=O)COc2ccc(C)cc2)c2ccccc2S1(=O)=O | 5.2µM | - | - | - | 4.1µM
Cc1ccc(C)c(N(CC(=O)NC2CCCC2)C(=O)c2cc3cc4cccc(C)c4nc3s2)c1 | ? | 0 | 0 | 0 | ?
COc1cccc(NC(=O)Cn2nnc(-c3nc(-c4ccccc4)no3)c2N)c1 | 18µM | - | - | - | ?
Cc1[nH]nc2c1C(C(C)c1ccccc1)C(C#N)=C(N)O2 (stereo unspecified) | ? | -86.1 | 0 | 0 | ?
O=C(NCCCN1CCCC1=O)C(=O)NCC1OCCN1S(=O)(=O)c1ccc(Cl)cc1 (stereo unspecified) | 0 | 0 | 0 | 0 | 0
COc1ccc(-n2c(C)cc(C(=O)CCl)c2C)cc1 | 1.8µM | -77 | 15µM | ? | 1.5µM
COc1ccc(OC)c(S(=O)(=O)N2CCN(C34CC5CC(CC(C5)C3)C4)CC2)c1 | 16.4µM | 0 | 0 | 0 | ?
O=C(O)c1cccnc1SC1CC(=O)N(Cc2ccccc2)C1=O (stereo unspecified) | 20.6µM | 0 | 0 | 0 | 14.6µM
CCN(C[C@H]1N[C@@](CC)(C(=O)OC)[C@H]2C(=O)N(C)C(=O)[C@@H]12)S(=O)(=O)c1ccc(C)cc1 | 0 | 0 | 0 | 0 | 0
COc1ccc(CC(=O)Nc2nc(-c3ccc(F)c(F)c3)cs2)cc1 | 16.4µM | -84.8 | ? | 18.4µM | 20.6µM
O=C(c1cccc(Cl)c1)N1CCC(=O)N([C@H](COCc2cccc(Cl)c2)Cc2ccccc2)CC1 | 23.1µM | ? | 16.4µM | ? | ?
